# Assay results published in the supplement of paper PMC8728848.
# About 410 targets per protein were measured; listed, in parts, are those with the strongest signals and a random draw of the rest.
# Assays:
# Assay in all cases: glycan array binding signal (z-score within array); higher = stronger binding
# Details in all cases: glycan notation: IUPAC condensed, linker removed
# [1] = target: Fuc(a1-2)Gal(b1-4)[Fuc(a1-3)]GlcNAc(b1-3)Gal(b1-4)[Fuc(a1-3)]GlcNAc
# Procedure, shortened: (§1)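 Arrays were curated from the Consortium for Functional Glycomics database, 3228 in total, and kept only where the protein sequence was available. Binding is expressed as a within-array Z-score. This score was averaged across arrays of the same protein sequence at different concentrations or buffers and across linkers, and negative values can be read as non-binding.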
# Fuc(a1-2)[Gal(a1-3)]Gal = target: Fuc(a1-2)[Gal(a1-3)]Gal
# Procedure, shortened: as §1
# [2] = target: Fuc(a1-2)[GalNAc(a1-3)]Gal(b1-4)Glc
# Procedure, shortened: as §1
# [3] = target: Fuc(a1-3)[Gal(b1-4)]GlcNAc
# Procedure, shortened: as §1
# Fuc(b1-3)GlcNAc = target: Fuc(b1-3)GlcNAc
# Procedure, shortened: as §1
# Gal(a1-3)Gal = target: Gal(a1-3)Gal
# Procedure, shortened: as §1
# [4] = target: Gal(b1-3)[Neu5Ac(a2-6)]GalNAc
# Procedure, shortened: as §1
# [5] = target: Gal(b1-3)[Neu5Ac(a2-6)]GlcNAc(b1-6)Gal(b1-4)Glc
# Procedure, shortened: as §1
# [6] = target: Gal(b1-4)GlcNAc(b1-3)Gal(b1-4)GlcNAc
# Procedure, shortened: as §1
# Gal3S6S(b1-4)GlcNAc6S = target: Gal3S6S(b1-4)GlcNAc6S
# Procedure, shortened: as §1
# [7] = target: GalNAc(b1-3)Gal(a1-4)Gal(b1-4)GlcNAc
# Procedure, shortened: as §1
# GalNAc(b1-4)GlcNAc = target: GalNAc(b1-4)GlcNAc
# Procedure, shortened: as §1
# Glc(b1-6)Glc = target: Glc(b1-6)Glc
# Procedure, shortened: as §1
# GlcA(b1-3)Gal = target: GlcA(b1-3)Gal
# Procedure, shortened: as §1
# GlcA(b1-6)Gal = target: GlcA(b1-6)Gal
# Procedure, shortened: as §1
# GlcNAc(b1-3)Gal = target: GlcNAc(b1-3)Gal
# Procedure, shortened: as §1
# [8] = target: GlcNAc(b1-3)Gal(b1-4)GlcNAc(b1-3)Gal(b1-4)GlcNAc
# Procedure, shortened: as §1
# Kdn(a2-3)Gal(b1-4)GlcNAc = target: Kdn(a2-3)Gal(b1-4)GlcNAc
# Procedure, shortened: as §1
# Man(b1-4)GlcNAc = target: Man(b1-4)GlcNAc
# Procedure, shortened: as §1
# [9] = target: Neu5Ac(a2-3)Gal(b1-3)[Fuc(a1-4)]GlcNAc
# Procedure, shortened: as §1
# [10] = target: Neu5Ac(a2-3)Gal(b1-4)GlcNAc(b1-3)Gal(b1-4)GlcNAc(b1-3)Gal(b1-4)GlcNAc
# Procedure, shortened: as §1
# [11] = target: Neu5Ac(a2-3)[GalNAc(b1-4)]Gal(b1-4)GlcNAc
# Procedure, shortened: as §1
# Neu5Ac(a2-8)Neu5Ac = target: Neu5Ac(a2-8)Neu5Ac
# Procedure, shortened: as §1
# [12] = target: Neu5Gc(a2-3)Gal(b1-3)[Fuc(a1-4)]GlcNAc
# Procedure, shortened: as §1
# [13] = target: Neu5Gc(a2-3)Gal(b1-4)GlcNAc
# Procedure, shortened: as §1
# [14] = target: Neu5Gc(a2-6)Gal(b1-4)GlcNAc
# Procedure, shortened: as §1
binder,measurement,setting,value
"AICL (Homo sapiens), Q92478 (protein) MMTKHKKCFIIVGVLITTNIITLIVKLTRDSQSLCPYDWIGFQNKCYYFSKEEGDWNSSKYNCSTQHADLTIIDNIEEMNFLRRYKCSSDHWIGLKMAKNRTGQWVDGATFTKSFGMRGSEGCAYLSDDGAATARCYTERKWICRKRIH",glycan array binding signal (z-score),[1],-0.049
same,glycan array binding signal (z-score),Fuc(a1-2)[Gal(a1-3)]Gal,-0.508
same,glycan array binding signal (z-score),[2],-0.265
same,glycan array binding signal (z-score),[3],-0.169
same,glycan array binding signal (z-score),Fuc(b1-3)GlcNAc,-0.469
same,glycan array binding signal (z-score),Gal(a1-3)Gal,-0.224
same,glycan array binding signal (z-score),[4],-0.085
same,glycan array binding signal (z-score),[5],-0.359
same,glycan array binding signal (z-score),[6],-0.439
same,glycan array binding signal (z-score),Gal3S6S(b1-4)GlcNAc6S,5.26
same,glycan array binding signal (z-score),[7],-0.363
same,glycan array binding signal (z-score),GalNAc(b1-4)GlcNAc,-0.322
same,glycan array binding signal (z-score),Glc(b1-6)Glc,-0.395
same,glycan array binding signal (z-score),GlcA(b1-3)Gal,5.65
same,glycan array binding signal (z-score),GlcA(b1-6)Gal,4.6
same,glycan array binding signal (z-score),GlcNAc(b1-3)Gal,-0.329
same,glycan array binding signal (z-score),[8],-0.374
same,glycan array binding signal (z-score),Kdn(a2-3)Gal(b1-4)GlcNAc,2.06
same,glycan array binding signal (z-score),Man(b1-4)GlcNAc,-0.401
same,glycan array binding signal (z-score),[9],-0.312
same,glycan array binding signal (z-score),[10],-0.415
same,glycan array binding signal (z-score),[11],-0.3
same,glycan array binding signal (z-score),Neu5Ac(a2-8)Neu5Ac,0.384
same,glycan array binding signal (z-score),[12],-0.323
same,glycan array binding signal (z-score),[13],0.329
same,glycan array binding signal (z-score),[14],-0.267
